# Laboratory results as given in PubChem BioAssay (NCI).
# This is part of a sample that, as a whole, favours compounds with a hit. Of some 83,000 tested, about 20% had one in any assay.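 Note: values are percent growth. 100 is the growth of untreated cells, values between 100 and 0 indicate rising inhibition; between -100 and 0 indicates cell death.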 Unmarked numbers belong to inactive results. The source made the active and inactive calls. How the source made its calls: active means growth percent below 10; inactive means the rest.
# Tested on: MCF7 breast
# Assay: NCI-60 one-dose screen, 48 h (100 = growth as untreated, 0 = no growth, -100 = all killed)
# Conditions: 10 µM
row,SMILES,growth
1,COc1ccc(OC)c(/C=N/NC(=O)c2ccc3nc(-c4ccc(Cl)cc4)[nH]c3c2)c1,51.9%
2,Cc1ccc(-c2cc(-c3cc4ccccc4nc3Cl)[nH]c(=O)n2)cc1,1.81% (active)
3,CN1C(=O)N(C)C2SC(N/N=C/c3ccccc3)=NC21 (stereo unspecified),41%

# Tested on: HCT-116 colon
# Assay: as above
# Conditions: 10 µM
row,SMILES,growth
1,CCN1CCN(Cc2ccc(C(=O)Nc3cccc(-c4cn(-c5ccc6oc(=O)ccc6c5)nn4)c3)cc2C(F)(F)F)CC1,-100% (active)
2,COc1cc2oc(-c3cccc(C(=O)Nc4ccc(Cl)cc4)c3)cc(=O)c2c(OCCNC(=O)CNC(=O)OC(C)(C)C)c1OC,41.6%
3,O=C(NO)c1ccc(CN2CCN(c3nc(-c4ccccc4)c4ccccc4n3)CC2)cc1,18.9%
4,COC[C@@H](CC(C)C)N=C1NC(=O)/C(=C/c2ccc3ncsc3c2)N1,19.2%
5,O=C(/C=C/Nc1ccc(F)cc1F)c1ccc2c(c1)Nc1ccccc1S2,58.6%
6,COc1ccc(-c2cc(C(=O)N=Nc3c(O)[nH]c4ccc(F)cc34)c3ccccc3n2)cc1,39.7%
7,COc1cc(C2CC(c3ccccc3)=Nc3c(N)nc(N)nc3N2)ccc1Oc1nc(Nc2ccc(F)cc2)nc(N(C)C)n1 (stereo unspecified),3.43% (active)
8,COc1ccc(-c2cc(C(=O)N=Nc3c(O)[nH]c4ccccc34)c3ccccc3n2)cc1,-43.3% (active)
9,Cc1ccc(CSc2nc(Cl)c(C#N)c(-c3ccc(F)cc3)n2)cc1,59.3%
10,O=C(Nc1ccc(I)cc1)Nc1nc2ccc([N+](=O)[O-])cc2s1,-100% (active)
11,O=C(Nc1nc2ccccc2s1)c1ccc(Br)cc1,86.2%
12,O=c1oc2ccccc2cc1-c1csc(N=Nc2c(O)[nH]c3ccc(Br)cc23)n1,64.1%
13,COc1cccc(-c2ccc(/C=N/NC(=O)c3[nH]c4ccc(Br)cc4c3-c3ccccc3)o2)c1,-7.28% (active)
14,COc1ccc(-c2cc(-c3cc(C(=O)c4ccc(Br)cc4)n4ccc(C)cc34)nc(N)c2C#N)cc1,73.8%
15,CC1(C)[C@@H](NCO)CC[C@]2(C)[C@H]3C(=O)C=C4[C@@H]5C[C@](C)(CO)CC[C@]5(C)CC[C@@]4(C)[C@]3(C)CC[C@@H]12,37.8%
16,CO[C@@H]1CSS[C@H]1Cn1nc(-c2ccc(Oc3ccccc3)cc2)c2c(N)ncnc21,31.7%
17,CC(=O)Nc1ccc(-c2cn(-c3cccc(C(=O)Nc4ccc(F)c(C(F)(F)F)c4)c3)nn2)cn1,14.7%

row,SMILES,growth
1,CC1(c2ccccc2)NC(=O)N(CC(=O)Nc2ccc(C(=O)/C=C/c3ccccc3)cc2)C1=O (stereo unspecified),-65% (active)
2,CN(C(=O)c1ccc(C(C)(C)C)cc1)c1sc2c(c1C#N)CCC(=O)C2,-9.14% (active)
3,Nc1nc(-c2ccccc2)cs1,50.7%
4,CN1C(=O)N(C)C2SC(N/N=C/c3cccs3)=NC21 (stereo unspecified),28.2%
5,O=C(CSc1nnc(-c2c[nH]c3ccccc23)n1-c1ccccc1)c1ccccc1,38%
6,Nc1nc2c(F)c(F)c(F)c(F)c2s1,113%
7,CC1=C(c2cc(-c3ccc(Cl)cc3)c(C#N)c(N)n2)C(c2ccccc2)NC(=S)N1 (stereo unspecified),-18.8% (active)
8,Cc1noc2c(Cc3ccc([N+](=O)[O-])cc3)nn(CC(=O)N/N=C/c3ccc(Cl)cc3)c(=O)c12,21.7%
9,CN1CCN(Cc2ccc(C(=O)Nc3cccc(Nc4ccc5cc(O)ccc5n4)c3)cc2C(F)(F)F)CC1,1.51% (active)
10,CN1CCN(c2ccc(C(=O)/C=C/c3ccc(OC(F)F)cc3)cc2)CC1,-62.5% (active)
11,CN1CCN(Cc2ccc(NC(=O)c3cncc(C#Cc4cnc5ccc(N[C@H]6CCOC6)nn45)c3)cc2C(F)(F)F)CC1,-62.6% (active)
12,C/C(=N\NC(N)=S)c1ccc(Nc2nc(SC(C)C)nc(-c3ccccc3)c2C#N)cc1,57.5%
13,COc1ccc2[nH]c(=O)c(CSc3ccc(Nc4nccc(-c5ccc(Cl)cc5)n4)cc3)cc2c1,78.9%
14,CCOc1ccc(/C=N/NC(=O)Cn2nc(Cc3ccc([N+](=O)[O-])cc3)c3onc(C)c3c2=O)cc1,-26% (active)
15,Brc1ccc(/C=C/c2n(Cc3ccc4ccccc4c3)c3ccccc3[n+]2Cc2ccc3ccccc3c2)cc1,-86.5% (active)
16,COc1ccc(C2N(c3ccc(Br)cc3)N=C(C(C)=O)N2[C@H]2[C@H](OC(C)=O)O[C@H](COC(C)=O)[C@@H](OC(C)=O)[C@@H]2OC(C)=O)cc1 (stereo partly specified),69%
